Source: PubChem BioAssay
Fam108B inh – mouse Fam108B serine hydrolase inhibitors, primary screen, counter-screen for RBBP9 inhibitor project, biochemical, fluorescence polarization | recombinant Fam108B, FP-Rh probe fluorescence polarization | inhibition, % at 9.51 µM | 0.33% of 300,000 active | AID 1947, 2009;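 active = inhibition above the screen mean inhibition plus 3 SD, computed separately per campaign, cut at about 18% in these data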;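 note: inhibitors lower polarization as less probe binds the enzyme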
PRMT1 inh – PRMT1 methyltransferase inhibitors, primary screen, biochemical, fluorescence polarization; Protein arginine N-methyltransferase 1 (Homo sapiens), Q99873; recombinant PRMT1, activity-based probe fluorescence polarization; inhibition, % at 2.79 µM; 1.3% of 370,000 active; AID 652257, 2013;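 active = inhibition above about 21% made by adding two undisclosed values, limit read from the data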
TCR CD3 inh – inhibitors of human TCR-CD3 interaction, primary screen, biochemical, fluorescence, TAMRA-labeled TCR probe; T-cell receptor (TCR); inhibition, % at 9.4 µM; 0.37% of 360,000 active; AID 651800, 2012; in the data active = inhibition above about 19%;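 note: recombinant mutant TCR 2C K166C tagged with TAMRA read by polarization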
PAD4 FP inh – human PAD4 inhibitors, primary screen, biochemical, fluorescence polarization, 1536-well format; recombinant PAD4, RCA probe fluorescence polarization; inhibition, % at 6.36 µM; 0.41% of 330,000 active; AID 485272, 2010;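 active = percent inhibition above a cutoff equal to the mean of all tested compounds plus 3 SD, cut at about 15% in these data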
Target sequence (Q9UM07 whole entry, looked up): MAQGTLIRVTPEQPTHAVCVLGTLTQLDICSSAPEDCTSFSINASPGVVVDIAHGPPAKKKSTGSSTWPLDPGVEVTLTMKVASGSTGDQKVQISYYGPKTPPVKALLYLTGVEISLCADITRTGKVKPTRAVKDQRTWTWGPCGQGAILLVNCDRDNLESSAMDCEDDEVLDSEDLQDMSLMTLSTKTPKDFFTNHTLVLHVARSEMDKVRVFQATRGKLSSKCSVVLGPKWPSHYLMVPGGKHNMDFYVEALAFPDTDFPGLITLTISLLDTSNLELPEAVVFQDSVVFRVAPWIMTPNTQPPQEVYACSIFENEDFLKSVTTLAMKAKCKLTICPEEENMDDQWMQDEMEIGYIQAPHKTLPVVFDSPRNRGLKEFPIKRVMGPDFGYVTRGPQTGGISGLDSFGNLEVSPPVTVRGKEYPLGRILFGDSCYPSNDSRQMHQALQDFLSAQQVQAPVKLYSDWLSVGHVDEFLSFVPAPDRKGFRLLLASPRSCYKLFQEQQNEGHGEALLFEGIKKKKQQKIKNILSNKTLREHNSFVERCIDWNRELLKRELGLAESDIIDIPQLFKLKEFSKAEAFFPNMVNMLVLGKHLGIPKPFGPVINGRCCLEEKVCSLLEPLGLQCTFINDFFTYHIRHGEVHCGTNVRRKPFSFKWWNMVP
PME-1 primary – PME-1 inhibitors via competitive probe labeling, primary screen, biochemical, fluorescence polarization, FP-Rh probe, HTS. 0.53% of 320,000 active. AID 2130, 2009. Protein phosphatase methylesterase 1 (Homo sapiens), Q9Y570. inhibition, % at 5.9 µM. recombinant PME-1;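 active = inhibition above the campaign mean of all compounds plus 3 SD, cut at about 26% in these data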;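 note: competitive labeling of PME-1 active site by serine hydrolase directed probe; inhibitors block probe labeling so polarization falls and inhibition rises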
SIAE primary – human SIAE inhibitors, primary screen, biochemical, fluorescence polarization, FP-Rh probe, 1536-well HTS; SIAE FP-Rh probe binding; inhibition, % at 9.66 µM; 0.69% of 370,000 active; AID 1053197, 2014;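 active = inhibition above a cutoff: mean of compounds within the control limits plus 3 SD of those, cut at about 17% in these data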
PRMT1 confirm – PRMT1 methyltransferase inhibitors, confirmation, biochemical, fluorescence polarization, triplicate | shares compounds with PRMT1 inh | recombinant His-PRMT1, activity-based probe fluorescence polarization | inhibition, % at 2.79 µM | 42% of 3,300 active | AID 687036, 2013;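 active = mean inhibition across replicates above the hit cutoff derived for the earlier primary screen, cut at about 22% in these data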
Hits are given with their value; - = inactive; . = no result shown. Shown are actives, neighbours in structure and some others; about 2.6% of the full set was active somewhere.

SMILES | Fam108B inh | PRMT1 inh | TCR CD3 inh | PAD4 FP inh | PME-1 primary | SIAE primary | PRMT1 confirm
Cc1nnc(SCC2=C(C(=O)O)N3C(=O)C(NC(=O)Cn4ncc(Cl)c4C)C3SC2)s1 (centres undefined) | - | 50 | - | - | - | - | 37
CCOc1ccc(N2C(=O)CC(NC3CCCCNC3=O)C2=O)cc1 (centres undefined) | - | 44.4 | - | - | - | - | -
CSc1ccccc1NC(=O)CN(C)Cc1c(O)ccc2ccccc12 | - | 39 | - | - | - | - | 30
COc1ccc(C(=O)OCCN2CCN(C3CN(Cc4cn(Cc5ccccc5C(F)(F)F)nn4)S(=O)(=O)C3)CC2)cc1OC (centres undefined) | . | - | . | . | . | - | .
CCCSc1nnc(-c2ccco2)n1C | . | - | . | . | . | - | .
COc1ccc(CCN(Cc2cccs2)S(=O)(=O)c2ccccc2)cc1OC | . | - | . | . | . | - | .
C[C@@H]1C=C(C(=O)NCc2nc3ccccc3[nH]2)O[C@H](OCCCCO)C1 | - | 47 | - | - | - | - | 33
CCOC(=O)N1CCN(C(=O)C[C@H]2C[C@@]3(C(=O)OC)C(=C[C@H](C(C)(C)C)O[C@@H]3C)N(CCc3ccc(OC)c(OC)c3)C2=O)CC1 | . | - | . | . | . | - | .
CC/C(=C/c1sc2ccc(C)cc2[n+]1CCO)SC | - | 52.1 | - | - | - | - | -
O=C(CC(Nc1ccc(Cl)cc1Cl)C(=O)O)c1ccccc1 (centres undefined) | - | 39 | - | - | - | - | -
CC(=O)C1=C(S(=O)(=O)c2ccc(C)cc2)CS(=O)(=O)C1 | . | 76 | - | . | . | - | 89
Nc1c(N)c2ccccc2oc1=O | - | - | - | - | - | - | .
COc1ccc(NC(=O)CSc2ccc(-c3ccco3)nn2)cc1 | - | 37.1 | - | - | - | - | 53.8
Cc1ccc2sc(C)[n+](CCC(C)S(=O)(=O)[O-])c2c1 (centres undefined) | - | 57.2 | - | - | - | - | 30.9
CC/C(=C/c1sc2ccc(C)cc2[n+]1CCCS(=O)(=O)[O-])SC | - | 38.6 | - | - | - | - | 22.9
CCCNC(=O)C(=O)N/N=C/c1cccs1 | - | - | - | - | - | - | .
O=C(O)c1ccc2nc(-c3ccco3)c(-c3ccco3)nc2c1 | . | 55 | - | . | . | - | 67
CN(C(=S)Nc1ccccc1)c1ccccc1 | - | - | - | - | - | - | .
O=C1C=C(c2c(O)ccc3ccccc23)c2ccccc2C1=O | . | 41 | - | . | . | - | 40
COC(=O)[C@]12C[C@H](CC(=O)NCc3ccccc3)C(=O)N(Cc3ccco3)C1=C[C@H](C(C)C)O[C@@H]2C1CC1 | . | - | . | . | . | - | .
CCC1=NN2C(=N)/C(=C\c3ccc(SCc4ccco4)o3)C(=O)N=C2S1 | - | 39 | - | - | - | - | -
O=C1N2CCc3ccccc3C2CS(=O)(=O)N1Cc1ccc(F)cc1 (centres undefined) | . | - | . | . | . | - | .
CC(=O)N1CCc2c1cccc2S(=O)(=O)NC(CC(C)C)C(=O)Nc1ccc(F)cc1Cl (centres undefined) | . | - | . | . | . | - | .
Cc1ccccc1CS(=O)(=O)c1nnc([C@H](CC(C)C)NC(=O)OC(C)(C)C)o1 | - | 27 | - | - | - | - | -
O=C(/C=C/c1ccccc1)c1cc(Br)ccc(=O)c1O | - | 34 | - | - | - | - | 28
SMILES | Fam108B inh | PRMT1 inh | TCR CD3 inh | PAD4 FP inh | PME-1 primary | SIAE primary | PRMT1 confirm
CCOC(=O)Nc1ccc(C)cc1NC(=O)OCC | - | - | - | - | - | - | .
CC(C)(NC(=O)c1ccccc1)c1nc2ccccc2s1 | - | 59 | - | - | - | - | 82
O=C(CCCN1C(=O)/C(=C/c2ccccc2)SC1=S)Nc1ccc(C(=O)O)c(O)c1 | - | - | - | - | - | - | .
Cn1nnnc1SCC1=C(C(=O)O)N2C(=O)[C@@H](NC(=O)[C@H](O)c3ccccc3)[C@H]2SC1 | - | . | . | - | - | . | .
Cn1nnnc1SCC1=C(C(=O)O)N2C(=O)C(NC(=O)C3CC3c3ccccc3)C2SC1 (centres undefined) | - | 28 | - | - | - | - | -
CC(CCc1ccccc1)NC(=O)CSc1ccccc1 (centres undefined) | - | - | - | - | - | - | .
Cn1c(SCC2CCCCC2)nnc1-c1ccco1 | . | - | . | . | . | - | .
c1csc(CNc2ncnc3ccc(-c4ccc5c(c4)OCO5)cc23)n1 | . | - | . | . | . | - | .
CN1C(=O)c2cc(NC(=O)Nc3ccccc3)ccc2OC[C@H]2O[C@@H](CC(=O)NCC(F)(F)F)CC[C@@H]21 | . | - | . | . | . | - | .
N#CSCC(=O)c1cccc2ccccc12 | - | 60 | - | - | - | - | 47
O=C(/C=C/c1ccco1)NCC1COc2ccccc2O1 (centres undefined) | - | 32.7 | - | - | - | - | -
CNC(=O)c1nnsc1S(=O)c1ccc(Cl)cc1 (centres undefined) | . | 77.2 | - | . | . | - | 76.5
COc1ccccc1CC(=O)NCCN1C(=O)C2C3C=CC(C3)C2C1=O (centres undefined) | . | - | . | . | . | - | .
N#CCC[C@@H]1CC[C@]2(CCCN(S(=O)(=O)C3CCCCC3)C2)O1 | . | - | . | . | . | - | .
C/C(=N\Nc1ccc(Cl)c(C(=O)O)c1)c1ccc[nH]1 | - | 32 | - | - | - | - | -
Cc1ccc(CNS(=O)(=O)c2ccc(CN3C(=O)c4cccnc4C3=O)cc2)o1 | - | 26.1 | - | - | - | - | -
COc1cc(/C=C/C(=O)OCC(=O)N(C)Cc2ccccc2)ccc1O | . | - | - | - | - | - | .
CC1(C)C=C2C(N(CC3CC3)C(=N)N2C(=O)OCc2ccccc2)n2c(=O)n(-c3ccccc3)c(=O)n21 (centres undefined) | . | - | . | . | . | - | .
Cc1ccc2c(c1)-c1c(ssc1=S)C(C)(C)N2C(=O)c1ccco1 | - | - | - | - | - | - | .
CSc1nc(=S)cc(C)[nH]1 | - | 83 | - | - | - | - | 89
CCn1c(SCC(=O)NCC2CCCO2)nc2c(c1=O)SC(C)C2 (centres undefined) | - | - | - | - | - | - | .
OCCN1CCN(C(=S)c2ccc(Cl)c(Cl)c2)CC1 | - | 78.0 | - | - | - | - | 77.8
CCCCN1C(=O)N2Cc3cc(OC)ccc3C2CS1(=O)=O (centres undefined) | . | - | . | . | . | - | .
COc1cc(/C=N/n2c(-c3cc(-c4ccccc4)n[nH]3)n[nH]c2=S)ccc1OCc1ccccc1 | . | 26 | . | . | . | - | -
CCN(CC)C(=O)CC[C@@H]1CC[C@]2(CCCN(Cc3ccccc3)C2)O1 | . | - | . | . | . | - | .
